PubChem BioAssay (NCI)
Compounds without any hit were thinned out: in the full panel of roughly 83,000, 20% have a hit.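 Testing used 96-well plates and a 48-hour single-concentration exposure. Example: -40 means 40% of the starting cells died.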 Unmarked numbers belong to inactive results. Calls of active or inactive are those of the source. How the source made its calls: active means growth percent below 10; inactive means the rest.

Columns and labels:
Test in all cases: NCI-60 one-dose screen, 48 h (100 = growth as untreated, 0 = no growth, -100 = all killed)
Conditions in all cases: 10 µM unless noted
DU-145 prostate = system: DU-145 prostate
K-562 leukemia = system: K-562 leukemia
MALME-3M melanoma = system: MALME-3M melanoma
MDA-MB-231 breast = system: MDA-MB-231 breast
RXF 393 renal = system: RXF 393 renal
SF-268 CNS = system: SF-268 CNS
SF-295 CNS = system: SF-295 CNS
SF-539 CNS = system: SF-539 CNS
UACC-257 melanoma = system: UACC-257 melanoma
M14 melanoma = system: M14 melanoma

SMILES	growth (DU-145 prostate)	growth (K-562 leukemia)	growth (MALME-3M melanoma)	growth (MDA-MB-231 breast)	growth (RXF 393 renal)	growth (SF-268 CNS)	growth (SF-295 CNS)	growth (SF-539 CNS)	growth (UACC-257 melanoma)	growth (M14 melanoma)
COc1ccc(N2CCN(c3ccc(NC4=C(Cl)C(=O)c5ncccc5C4=O)cc3)CC2)cc1	35.3%	4.16% (active)	31%	56.7%	62.6%	40%	81.2%	39.4%	35.6%	53.6%
Cc1cc(C(=O)/C=C/c2ccc[nH]2)ccc1-n1ccc(C(F)(F)F)n1	96%	53.3%	94.7%	30.6%	21.2%	49.1%	85%	13.5%	97.4%	90.5%
N#Cc1cccc(-c2ccc3c(c2)NC(=O)/C3=C\c2ccc[nH]2)c1	92.8%	18.8%	51.6%	33.5%	73.3%	95.6%	78.7%	71.8%	67.6%	56.4%
COc1cc(NC(C)CCCNC(=O)CCC(=O)NCCCNCCCCCCCCCCNCCCNC(=O)CCC(=O)NCCCC(C)Nc2cc(OC)cc3cccnc23)c2ncccc2c1 (stereo not given)	71.8% [8 µM]	51.2% [8 µM]	38.9% [8 µM]	34.6% [8 µM]	88.1% [8 µM]	66% [8 µM]	97% [8 µM]	75.7% [8 µM]	47.1% [8 µM]	87% [8 µM]
CCCNC(=O)Oc1ccc(/C(=C(\C)c2ccccc2)c2ccc(OCCCN(C)C)cc2)cc1	89.7%	11.5%	40.8%	59.4%	71.1%	71.8%	64%	63.9%	8.5% (active)	25.2%
COc1cc(/C=C/c2cc(O)c(C(C)=O)c(O)c2)cc2c1O[C@]1(C)CC[C@@H](O)C(C)(C)[C@H]1C2	74.5%	31.6%	65.8%	37.6%	-19.4% (active)	55.8%	8.72% (active)	9.14% (active)	76.4%	51.5%
CCOC(=O)[C@@H](C)C[C@H](Cc1ccccc1)NC(=O)c1csc([C@@H](C[C@H](C(C)C)N(C)C(=O)[C@@H](NC(=O)[C@H]2C[C@H](O[Si](C)(C)C(C)(C)C)CCN2C)C(C)C)OC(C)=O)n1	-21.4% [9.25 µM] (active)	3.46% [9.25 µM] (active)	18.1% [9.25 µM]	-34.7% [9.25 µM] (active)	-10.3% [9.25 µM] (active)	4.82% [9.25 µM] (active)	-15.6% [9.25 µM] (active)	-49.7% [9.25 µM] (active)	21.3% [9.25 µM]	-42.2% [9.25 µM] (active)
C=C1C(=O)O[C@H]2[C@H]1CC/C(CNC(=O)/C=C/c1ccccc1)=C\CC[C@@]1(C)O[C@@H]21	-34.3% (active)	1.51% (active)	-50.1% (active)	-15.2% (active)	-90.2% (active)	48.1%	62.3%	-63.8% (active)	-55.1% (active)	-63.2% (active)
COc1ccc(CC(C)=C(c2ccc(OCCN3CCCCCC3)cc2)c2ccc(OCCN3CCCCCC3)cc2)cc1	-96.2% (active)	-55.4% (active)	-91.9% (active)	-98.2% (active)	-82.1% (active)	-81.2% (active)	-93.3% (active)	-95.8% (active)	-76.3% (active)	-67.3% (active)
N#C/C(=C\c1ccc([N+](=O)[O-])s1)c1nc2cc(Br)ccc2s1	25.9%	-5.1% (active)	-81.3% (active)	-56.1% (active)	-17.1% (active)	6.29% (active)	65.7%	-71% (active)	5.39% (active)	-81.9% (active)
O=C(CCN1CCCC1)c1ccc([N+](=O)[O-])cc1	104%	100%	94.9%	102%	107%	101%	97.9%	93.6%	101%	102%
